Results: PubChem BioAssay AID1851 (National Center for Advancing Translational Sciences (NCATS), 2009)
The whole screen tested about 16,000 compounds, of which about 5,100 (32%) were called active. About 25% were inconclusive and are not listed. The list shows a part of the results. A number with no mark means an inactive call. Calls follow the shape of the dose curve; as a rule, active = well fitted curve in the direction sought with a large enough effect; inconclusive = small, poorly fitted or top-dose-only effect, or effect the other way; inactive = no such curve, though single readings can be large or run the other way.

Target: Cytochrome P450 3A4 (Homo sapiens) (UniProt P08684)
Assay: Cytochrome panel assay with activity outcomes
Conditions: recombinant CYP, pro-luciferin dealkylation, luminescence, p450-cyp3a4; series mostly up to 57.1 µM
% is scaled to controls: 0 for no effect and ±100 for the full control effect.

Cytochrome P450 3A4 (Homo sapiens), sequence (P08684 whole entry, looked up): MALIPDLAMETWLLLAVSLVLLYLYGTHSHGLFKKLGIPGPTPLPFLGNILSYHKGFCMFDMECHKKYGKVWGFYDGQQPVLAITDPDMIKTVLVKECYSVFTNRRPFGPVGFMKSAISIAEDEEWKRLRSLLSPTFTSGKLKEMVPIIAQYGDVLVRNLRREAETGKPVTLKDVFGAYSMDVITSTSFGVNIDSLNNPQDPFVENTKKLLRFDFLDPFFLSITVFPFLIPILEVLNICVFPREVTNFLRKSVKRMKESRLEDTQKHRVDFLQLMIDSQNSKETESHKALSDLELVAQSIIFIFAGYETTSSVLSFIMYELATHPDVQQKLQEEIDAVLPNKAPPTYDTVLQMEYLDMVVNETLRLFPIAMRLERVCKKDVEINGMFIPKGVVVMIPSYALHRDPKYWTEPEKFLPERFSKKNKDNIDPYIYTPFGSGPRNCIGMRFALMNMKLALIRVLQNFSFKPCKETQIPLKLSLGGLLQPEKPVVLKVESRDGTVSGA

**Q.** How did the AC50 turn out when `COc1ccccc1-c1ccc2ncnc(NCCNC(C)=O)c2c1` was run?
**A.** 20 µM (active)

**Q.** Which AC50 does the source give for `Cc1ccc(N=Nc2c(N)n(-c3ccccc3)[nH]c2=O)cc1` here?
**A.** 11.2 µM (active)

**Q.** Which AC50 does the source give for `COc1ccc(NC2=NC(=S)N(c3ccc(C)cc3)C23CCCCC3)cc1` here?
**A.** inactive

**Q.** Which AC50 does the source give for `O=C(c1cnccn1)N1CCC[C@@]2(CCN(c3ccncc3)C2)C1` here?
**A.** 3.16 µM (active)

**Q.** With `O=S(=O)(Nc1nc(-c2sccc2Cl)cs1)c1cc(Cl)ccc1Cl` as the molecule, how does the AC50 read?
**A.** 7.94 µM (active)

**Q.** With `CO/N=C(\C(=O)N[C@@H]1C(=O)N2C(C(=O)O)=C(COC(C)=O)CS[C@@H]12)c1csc(N)n1` as the molecule, how does the AC50 read?
**A.** inactive

**Q.** For `N/C(=N\OC(=O)Cc1ccc(Cl)cc1)c1cccnc1`, which AC50 is on record?
**A.** 0.794 µM (active)

**Q.** `COc1ccc(CCNC(=O)CCN2C(=O)COc3ccc(C)cc32)cc1OC` was tested. Which AC50 did it give?
**A.** 2.24 µM (active)

**Q.** `CCCCNC(=O)Cc1coc2ccc3ccccc3c12` was tested. Which AC50 did it give?
**A.** 4.47 µM (active)

**Q.** With `CNc1ncnc2c1ncn2[C@@H]1O[C@H](CO)[C@@H](O)[C@@H]1O` as the molecule, how does the activity, negative = inhibition read?
**A.** 10% [at 25.6 µM]

**Q.** How did the AC50 turn out when `Nc1cccc2cnccc12` was run?
**A.** 7.94 µM (active)

**Q.** Which AC50 does the source give for `CCOC(=O)C1=C2SCC(=O)N2C(N)=C(C#N)C1` here?
**A.** inactive

**Q.** For `COc1ccccc1-c1nc(N(C)Cc2ccco2)c2ccccc2n1`, which AC50 is on record?
**A.** 7.94 µM (active)

**Q.** With `Cc1cc(N2CCOCC2)ncc1[N+](=O)[O-]` as the molecule, how does the activity, negative = inhibition read?
**A.** 8.16% [at 2.29 µM]

**Q.** With `COC(=O)N1CCC2(CCN(C(=O)Nc3cccc(F)c3)CC2)CC1` as the molecule, how does the AC50 read?
**A.** inactive

**Q.** For `O=C(Nc1cccc(F)c1)N1CCC2(CCNCC2)CC1`, which AC50 is on record?
**A.** inactive

**Q.** Which activity, negative = inhibition does the source give for `COC(=O)c1ccccc1OCC(=O)N1CCN(c2ccc(OC)cc2)CC1` here?
**A.** -29.6% [at 11.4 µM]

**Q.** `C=C(CC)C(=O)c1ccc(OCC(=O)O)c(Cl)c1Cl` was tested. Which AC50 did it give?
**A.** inactive

**Q.** For `O=C(c1cnccn1)N1CCC2(CC1)CN(c1ccccc1)C2`, which AC50 is on record?
**A.** inactive

**Q.** With `CS(=O)(=O)Nc1cccc(-c2ccc3ncnc(NC4CCNCC4)c3c2)c1` as the molecule, how does the AC50 read?
**A.** inactive

**Q.** Which AC50 does the source give for `CN(C)CCCNC(=O)c1cc2c3ccccc3n(C)c2s1` here?
**A.** inactive

**Q.** `N[C@@](CC(=O)O)(Cc1ccccc1)C(=O)O` was tested. Which activity, negative = inhibition did it give?
**A.** -4.69% [at 11.4 µM]

**Q.** Which activity, negative = inhibition does the source give for `O=C(O)c1ccc(C(=O)O)c(C(=O)O)c1.[NH-][C@@H]1CCCC[C@@H]1[NH-].[Pt]` here?
**A.** 18.9% [at 11.4 µM]

**Q.** For `N[C@@H](CO)C(=O)O`, which AC50 is on record?
**A.** inactive

**Q.** Which AC50 does the source give for `COC(=O)[C@@]1(Cc2ccccc2)[C@H]2c3cc(C(=O)N(C)C)n(Cc4ccsc4Br)c3C[C@H]2CN1C(=O)c1ccccc1` here?
**A.** 1.58 µM (active)

**Q.** For `Clc1cccc(C=NC=Nc2cccc(Cl)c2)c1`, which AC50 is on record?
**A.** inactive

**Q.** Which AC50 does the source give for `CN(C)CCCn1cc(C2=C(c3c[nH]c4ccccc34)C(=O)NC2=O)c2ccccc21` here?
**A.** 12.6 µM (active)

**Q.** Which AC50 does the source give for `CS(=O)(=O)Nc1cccc(-c2cc(Nc3ccccc3)ncn2)c1` here?
**A.** 15.8 µM (active)

**Q.** With `N#C/C(=C\c1ccc(O)c(O)c1)C(=O)Nc1ccccc1` as the molecule, how does the AC50 read?
**A.** 15.8 µM (active)

**Q.** How did the AC50 turn out when `CCOC(=O)c1c(C)oc2c1c(C=NC1CCS(=O)(=O)C1)c(O)c1ccccc12` (centres undefined) was run?
**A.** inactive

**Q.** With `COc1ccc(NC(=O)COC(=O)Cn2c(C)nc3ccccc32)cc1OC` as the molecule, how does the activity, negative = inhibition read?
**A.** 8.93% [at 2.29 µM]

**Q.** How did the AC50 turn out when `Cn1nnnc1SCC(=O)Nc1ccccc1[N+](=O)[O-]` was run?
**A.** inactive

**Q.** How did the activity, negative = inhibition turn out when `COc1ccc2nc3cc(Cl)ccc3c(Nc3ccc(O)c(CN4CCN(C)CC4)c3)c2c1` was run?
**A.** 2.77% [at 11.4 µM]

**Q.** For `Cc1cccc(NC(=O)CCS(=O)(=O)c2cccc3nsnc23)c1C`, which activity, negative = inhibition is on record?
**A.** -25.6% [at 2.29 µM]

**Q.** With `O=C1CC(c2ccc3c(c2)OCO3)Sc2nc3ccccc3n21` (centres undefined) as the molecule, how does the AC50 read?
**A.** 2.51 µM (active)

**Q.** How did the AC50 turn out when `CC(C)[C@H](N)c1nnc(SCc2ccc(Cl)cc2)o1` was run?
**A.** 1.58 µM (active)

**Q.** How did the activity, negative = inhibition turn out when `Clc1ccc(-c2nnc(-c3cccc4ccccc34)o2)cc1Cl` was run?
**A.** -4.35% [at 11.4 µM]

**Q.** How did the AC50 turn out when `O=c1c(-c2cccs2)nc2cnc(N3CCNCC3)nc2n1-c1ccccc1` was run?
**A.** 25.1 µM (active)

**Q.** `Cc1ccc(S(=O)(=O)N2CCC(C(=O)O)(c3ccccc3)CC2)cc1` was tested. Which activity, negative = inhibition did it give?
**A.** 12.2% [at 11.4 µM]

**Q.** `CCC(C)NC(=O)C1CCCN(C(=O)NC2CCCCC2)C1` (centres undefined) was tested. Which activity, negative = inhibition did it give?
**A.** 10.7% [at 2.29 µM]

**Q.** How did the AC50 turn out when `NC(N)=NC(=O)c1nc(Cl)c(N)nc1N` was run?
**A.** inactive

**Q.** With `CC(=O)NC1=NC(=O)C(C)S1` (centres undefined) as the molecule, how does the activity, negative = inhibition read?
**A.** -3.3% [at 2.29 µM]

**Q.** How did the activity, negative = inhibition turn out when `O=C(NCCN1CCN(Cc2ccccc2)CC1)C1c2ccccc2C(=O)N2CCc3ccccc3C12` (centres undefined) was run?
**A.** -22.2% [at 2.29 µM]

**Q.** Which activity, negative = inhibition does the source give for `O=C(O)c1c2c(c(O)c3c1CN(C1CCCCC1)CO3)OCN(C1CCCCC1)C2` here?
**A.** -0.201% [at 11.4 µM]
